Measured potencies and affinities stand elsewhere. Active and inactive are the calls of the source.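 How the source made its calls: active means every repeat run showing a signal drop whose fitted half-maximal concentration is at most twice the top tested concentration; inconclusive means repeat runs disagree, or flat partial drop, or poor fit; inactive means the rest.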

This assay can be described thus: general mammalian cell viability loss – activator set, cherry-pick, cytotoxicity control for miR-122 modulator project, dose response (AID 720690). The settings on record: HEK293T viability, CellTiter-Glo luminescence, 48 h; series mostly up to 26 µM. A general note: In ATP-based viability assays light output follows the ATP content of the culture.
Regarding `Clc1ccc(CSc2nnc(-c3ccncc3)o2)c(Cl)c1`, the call was inactive. For `CC(=O)N1[C@H](CO)[C@@H](c2ccccc2)[C@H]1CN(CC(C)C)C(=O)c1ccccn1`, the outcome was inactive. With `CN(C)CCNC(=O)C1CC(=O)N(c2ccc(F)c(Cl)c2)C1` (stereo unspecified), the outcome was inactive. `CN1C(=O)c2cc(NC(=O)c3cccs3)ccc2OC[C@H]2O[C@@H](CC(=O)NCCN3CCCCC3)CC[C@H]21`: the outcome was inactive.

For `CN1C(=O)c2cc(NC(=O)c3cccc(F)c3)ccc2OC[C@@H]2O[C@H](CC(=O)Nc3ccccc3)CC[C@H]21`, the result was inactive.

Take `Cc1nnsc1Sc1cccc(C(F)(F)F)c1`: the result was inactive.

With `COc1cccc(CNC(=O)C[C@@H]2CC[C@H]3[C@H](COc4ccc(NS(=O)(=O)c5ccccc5F)cc4C(=O)N3C)O2)c1`, the compound was classed as inactive. Regarding `C[C@@H]1CN([C@@H](C)CO)S(=O)(=O)c2ccc(/C=C/c3ccccc3)cc2O[C@@H]1CN(C)C(=O)NC1CCCCC1`, the compound was classed as inactive. For `COc1cccc(NC(=O)Nc2ccc3c(c2)C(=O)N(C)C[C@@H](OC)[C@@H](C)CN[C@H](C)CO3)c1`, the result was inactive. Take `NC(=O)c1csc(-c2ccncc2)n1`: the outcome was inactive. In the case of `Cc1cccc(NC(=O)Nc2ccc3c(c2)C(=O)N(C)[C@H]2CC[C@H](CC(=O)O)O[C@H]2CO3)c1`, the outcome was inactive. Take `CNC(=O)C[C@@H]1CC[C@@H]2[C@@H](COc3ccc(NC(=O)c4ccccc4F)cc3C(=O)N2C)O1`: the result was inactive.

For `c1ccc(CCCNCCCn2cnc3c(OCc4ccccc4)ncnc32)cc1`, the compound was classed as inactive.

Take `CN1C[C@@H]2[C@H](c3ccccc31)[C@@H](CO)N2C(=O)Nc1ccccc1`: the outcome was inactive. As to `COc1ccc(-c2oc3ncnc(NCCCN4CCOCC4)c3c2-c2ccc(OC)cc2)cc1`, the outcome was inactive. Consider `CCCNC(=O)Nc1ccc2c(c1)C(=O)N(C)[C@@H]1CC[C@@H](CC(=O)NCC3CCCCC3)O[C@@H]1CO2`, for which the result was inactive. Next, `COCC(=O)Nc1ccc2c(c1)C(=O)N(C)[C@@H]1CC[C@H](CC(=O)NC3CCCC3)O[C@H]1CO2`: “inactive”; `CN1C(=O)c2cc(NC(=O)Cc3ccccc3)ccc2OC[C@@H]2O[C@@H](CC(=O)O)CC[C@H]21`: “inactive”; `Cc1cc(C)cc(NC(=O)c2ccc(CSc3nnc(C)s3)cc2)c1`: “inactive”.

Turning to `CCNC(=O)Nc1ccc2c(c1)C(=O)N(C)[C@H]1CC[C@H](CC(=O)NCCN3CCCC3)O[C@@H]1CO2`, the call was inactive.

As for `C[C@@H]1CN([C@H](C)CO)C(=O)c2cc(-c3cncnc3)cnc2O[C@H]1CN(C)Cc1ccc(Oc2ccccc2)cc1`, the compound was called inactive. Take `CN1C(=O)c2cc(NC(=O)C3CC3)ccc2OC[C@@H]2O[C@H](CC(=O)NC3CCC3)CC[C@H]21`: the outcome was inactive.

Turning to `COCC(=O)N(C)C[C@@H]1[C@@H](c2ccccc2)[C@H](CO)N1C(=O)Cc1ccncc1`, the compound was classed as inactive. Consider `Cc1ccccc1NC(=O)Nc1ccc2c(c1)C(=O)N(C)[C@H]1CC[C@@H](CC(=O)O)O[C@H]1CO2`, for which the outcome was inactive.

For the compound `CCCC#Cc1ccc2c(c1)O[C@H](CN(C)C(=O)COC)[C@H](C)CN([C@@H](C)CO)S2(=O)=O`, the compound was called inactive. With `CNC(=O)C[C@@H]1CC[C@@H]2[C@@H](COc3ccc(NC(=O)Nc4ccccc4OC)cc3C(=O)N2C)O1`, the outcome was inactive. Turning to `COc1ccc(-c2ccc3c(c2)O[C@H](CN(C)C(=O)Nc2ccccc2F)[C@H](C)CN([C@@H](C)CO)S3(=O)=O)cc1`, the result was inactive. The value for `CCC(=O)Nc1ccc2c(c1)C(=O)N(C)[C@@H]1CC[C@H](CC(=O)Nc3cccc(OC)c3)O[C@@H]1CO2` was “inactive”; that for `CNc1nc(NCC2CCCCC2)c2sccc2n1` was “inactive”; that for `CCNC(=O)C[C@H]1CC[C@@H]2[C@H](COc3ccc(NC(=O)c4cccs4)cc3C(=O)N2C)O1` was “inactive”.

For `CCN(C[C@H]1[C@H](c2ccccc2)[C@@H](CO)N1S(C)(=O)=O)C(=O)C1CC1`, the result was inactive.

For `CN1C(=O)c2cc(NC(=O)c3cccc(F)c3)ccc2OC[C@H]2O[C@H](CC(=O)N3CCc4ccccc4C3)CC[C@H]21`, the result was inactive. On to `CCc1nc2sc(C)c(C)c2c(=O)n1CCO`, for which the result was inactive.

Turning to `COc1cccc(S(=O)(=O)N(C)C[C@@H]2Oc3cc(C4=CCCC4)ccc3S(=O)(=O)N([C@H](C)CO)C[C@@H]2C)c1`, the compound was called inactive. For `CN1C(=O)c2cc(NC(=O)Nc3ccccc3Cl)ccc2OC[C@H]2O[C@H](CC(=O)O)CC[C@H]21`, the compound was called inactive. The value for `CCCNC(=O)C[C@H]1CC[C@@H]2[C@H](COc3ccc(NC(=O)c4cccs4)cc3C(=O)N2C)O1` was “inactive”.

Values taken from PubChem BioAssay AID720690 (Broad Institute, 2013).
